Compound activity from PubChem.
ROMK mod – ROMK potassium channel modulators, primary screen, cell-based, thallium flux, MLSMR library | AID 1918, 2009 | ATP-sensitive inward rectifier potassium channel 1 (Homo sapiens), P48048 | Tet-inducible ROMK, thallium flux fluorescence; actives lie on both sides | 130,000 compounds, 2% hits | B-score at 10 µM;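 active means signal ratio slope over the read window, or its plate-corrected B-score, at least 3 SD from the plate mean, either direction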;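 further: B-score of the F/F0 ratio slope over 7 to 12 s after thallium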
TNF necrop inh – inhibitors of TNF-alpha triggered necroptosis, primary screen, cell-based, Jurkat FADD-/-, single concentration. AID 463075, 2010. Jurkat FADD-/- TNF necroptosis rescue, ATP luminescence, 24 h; 0 = TNF only, 100 = no-TNF cells. activation (protection from cell death), % at 10 µM. 220,000 compounds, 0.068% hits;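 active means activation, meaning protection from cell death, of at least 50% relative to plate controls; inactive means activation below 50%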;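 further: necroptosis triggered by 40 ng/mL TNF-alpha added together with compound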
Calpain2 inh – inhibitors of pig calpain II, primary screen, biochemical, fluorogenic peptide substrate, 1536-well; inhibition, % at 16 µM; purified calpain II, 30 min; 220,000 compounds, 0.37% hits; AID 1236, 2008;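 active means inhibition above about 50%, limit read from the data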
14-3-3 Bad inh – inhibitors of 14-3-3 zeta/Bad binding, primary screen, biochemical, TR-FRET, bovine 14-3-3 zeta; TR-FRET 14-3-3zeta/Dy647-pBad peptide displacement, 1 h; inhibition, % at 21.7 µM; 220,000 compounds, 0.71% hits;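 active means inhibition above about 70%, limit read from the data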;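 further: 0% = full 14-3-3 plus peptide FRET controls and 100% = background without 14-3-3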
Target sequence (P63103 whole entry, looked up): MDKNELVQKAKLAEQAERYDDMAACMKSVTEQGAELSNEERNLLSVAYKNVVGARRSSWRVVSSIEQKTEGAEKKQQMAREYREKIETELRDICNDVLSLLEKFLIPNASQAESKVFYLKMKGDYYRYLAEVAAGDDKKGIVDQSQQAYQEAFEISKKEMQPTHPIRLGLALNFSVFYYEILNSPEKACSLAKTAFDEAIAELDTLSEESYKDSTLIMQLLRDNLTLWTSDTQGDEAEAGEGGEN
L929 necroptosis – inhibitors of zVAD-triggered necroptosis, primary screen, L929 cells. L929 zVAD necroptosis rescue, ATP luminescence, 24 h; with zVAD 60 µM. viability rescue, % at 10 µM. 220,000 compounds, 0.38% hits. AID 1377, 2008;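 active means activation, scaled between plate controls, above about 75%, limit read from the data; inactive means activation under that limit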;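 further: 0% = zVAD with DMSO and 100% = DMSO alone without zVAD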
Efa HMGR inh – inhibitors of E. faecalis class II HMGR, primary screen, biochemical, Enterococcus faecalis. HMG-CoA reductase (Enterococcus faecalis, mvaE). purified E. faecalis HMGR, NADPH absorbance 340 nm kinetic. inhibition, % at 10 µM. 190,000 compounds, 0.41% hits;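 active means inhibition above a set limit, the median over all tested compounds plus 3 SD, cut at about 9.5% in these data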;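 further: enzyme runs in reverse so mevalonate oxidation gives rising NADPH absorbance; 0% = complete reaction with DMSO and 100% = background rate lacking mevalonate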
ROMK hit retest – ROMK channel modulator hit retest, confirmation, cell-based, thallium flux, duplicate, resupplied hits. shares compounds with ROMK mod. fluorescence ratio; stronger effect = lower value. 3,000 compounds, 54% hits. normalized thallium flux (F/F0 slope) at 10 µM;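 active means Flux at 10 µM at least 3 SD below or above vehicle control mean in one or both replicates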
Numbers without * were called inactive. An excerpt weighted towards active compounds, which were near 3% of everything screened.

How did O=C(Nc1nnc(C(F)(F)F)s1)c1ccc(Br)s1 do in these assays?
ROMK mod: -3*; TNF necrop inh: -4; Calpain2 inh: -109; 14-3-3 Bad inh: -4; L929 necroptosis: 2; Efa HMGR inh: 0; ROMK hit retest: 0.09

What do the screens show for `CCn1c(C)cs/c1=N\C(=S)Nc1ccccc1C`?
ROMK mod: 3.2*; TNF necrop inh: 1; Calpain2 inh: 20; 14-3-3 Bad inh: -17; L929 necroptosis: 0; Efa HMGR inh: 0; ROMK hit retest: 0.07

Results for CCOC(=O)c1ccc(NC(=O)c2ccccc2N(C)S(=O)(=O)c2ccccc2)cc1 ?
TNF necrop inh: 4; Calpain2 inh: -4; 14-3-3 Bad inh: 2; L929 necroptosis: 2; Efa HMGR inh: -5

What do the screens show for `CCCCn1c(-c2csc(CC)c2)n[nH]c1=S`?
TNF necrop inh: 0; Calpain2 inh: 8; 14-3-3 Bad inh: -8; L929 necroptosis: 0; Efa HMGR inh: -2

What do the screens show for `COCCn1c(=NC(=O)CSCC(=O)Nc2cc(C)on2)sc2cc(C(=O)OC)ccc21`?
ROMK mod: -0.051; TNF necrop inh: 3; Calpain2 inh: 7; 14-3-3 Bad inh: 3; Efa HMGR inh: -2; ROMK hit retest: 0.079

How did CC1CCN(CCCNC(=O)c2ccc(CSCc3cccc(Cl)c3)o2)CC1 do in these assays?
ROMK mod: -4.2*; TNF necrop inh: -4; Calpain2 inh: 8; 14-3-3 Bad inh: -2; L929 necroptosis: 0; Efa HMGR inh: -5; ROMK hit retest: 0.053*

How did O=c1cc(CSc2nc3ccccc3[nH]2)c2ccccc2[nH]1 do in these assays?
ROMK mod: -0.94; TNF necrop inh: 0; Calpain2 inh: -10; L929 necroptosis: 1; Efa HMGR inh: 1

What do the screens show for `Cc1ccc(SCCC(=O)N/N=C/c2cccnc2)cc1`?
TNF necrop inh: 0; Calpain2 inh: -32; 14-3-3 Bad inh: -9; L929 necroptosis: 6; Efa HMGR inh: 0

How did COC(=O)CSC1=C(C#N)C(c2ccc(F)cc2)CC(=O)N1 (centres undefined) do in these assays?
TNF necrop inh: 0; Calpain2 inh: -14; 14-3-3 Bad inh: 6; L929 necroptosis: 1; Efa HMGR inh: -10

Results for COc1cccc(C2=NNC(=NCc3ccccc3)SC2)c1 ?
ROMK mod: 0.088; TNF necrop inh: 38; Calpain2 inh: 6; 14-3-3 Bad inh: -5; L929 necroptosis: 1; Efa HMGR inh: -2

What do the screens show for `Cc1[nH]c2ccccc2c1CN1CCN(c2ccccn2)CC1`?
ROMK mod: -3.7*; TNF necrop inh: -18; Calpain2 inh: 9; 14-3-3 Bad inh: 0; L929 necroptosis: 13; ROMK hit retest: 0.065*

What do the screens show for `CN1CC=C2C(C#N)=C(N)C(C#N)(C#N)[C@H](c3cccs3)[C@H]2C1`?
ROMK mod: -1.6; TNF necrop inh: -2; Calpain2 inh: -13; 14-3-3 Bad inh: 3; L929 necroptosis: -1; Efa HMGR inh: -8

What do the screens show for `O=C(c1cn(-c2ccccc2)nc1-c1ccc(Br)cc1)N1CCOCC1`?
ROMK mod: -0.57; TNF necrop inh: 0; Calpain2 inh: -6; 14-3-3 Bad inh: 1; L929 necroptosis: 0; Efa HMGR inh: -2

How did O=C(Nc1cccc(S(=O)(=O)c2cccc(NC(=O)C3CC3)c2)c1)C1CC1 do in these assays?
ROMK mod: -0.8; TNF necrop inh: -2; Calpain2 inh: 13; 14-3-3 Bad inh: 1; L929 necroptosis: 0; Efa HMGR inh: 0; ROMK hit retest: 0.074
